Measurements taken from article PMC5540273 (PLoS ONE, 2017).
Values joined by “and” are separate entries in the source; they are usually repeats but may differ in a detail not shown here. Equal entries are not always repeated. Where two headings read alike, the source gives them in different places.

Columns and labels:
MAP4K4 = details: concentration: 1 μM, replicates: in singlicate; n = 1
MAP4K5 = details: concentration: 1 μM, replicates: in singlicate; n = 1
MAPKAPK2 = details: n = 1
MAPKAPK5 = details: concentration: 1 μM, replicates: in singlicate; n = 1
MARK1 = details: n = 1
MARK2 = details: concentration: 1 μM, replicates: in singlicate; n = 1
MARK3 = details: concentration: 1 μM, replicates: in singlicate; n = 1
MARK4 = details: n = 1
MAST1 = details: concentration: 1 μM, replicates: in singlicate; n = 1
MEK1 = system: T1, MEK1; details: concentration: 1 μM, replicates: in singlicate; n = 1
T1 construct: gene MAP2K1

[1] = concentration: 1 μM, replicates: in singlicate
[2] = concentration: 1 μM,replicates: in singlicate, 1 µM
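Note: KINOMEscan kinase panel screen.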

Row | Structure (SMILES) | %Inh (MAP4K4) [%] | %Inh (MAP4K5) [%] | %Inh (MAPKAPK2; [1]) [%] | %Inh (MAPKAPK5) [%] | %Inh (MARK1; [1]) [%] | %Inh (MARK2) [%] | %Inh (MARK3) [%] | %Inh (MARK4; [1]) [%] | %Inh (MAST1) [%] | %Inh (MEK1) [%] | %Inh (MAPKAPK2; [2]) | %Inh (MARK1; [2]) | %Inh (MARK4; [2])
1 | Cc1ccc(NC(=O)Nc2cc(C(C)(C)C)nn2-c2ccccc2)cc1 [GSK1014915] | 19 | 11 | 25 | 0 | 0 | 0 | 17 | 10 | 0 | 0 | – | – | –
2 | CC(C)(C)c1ccc(C(=O)Nc2cn3cc(Cl)ccc3n2)cc1 | 2 | 2 | 0 | 0 | 0 | 78 | 0 | 0 | 0 | 24 | – | – | –
3 | COc1cc2ncn(-c3cc(OCC4CCCO4)c(C(N)=O)s3)c2cc1OC (stereo not drawn) [GSK204607] | 6 | 4 | 0 | 0 | 0 | 0 | 0 | 0 | 2 | 24 | – | – | –
4 | CS(=O)(=O)c1ccc(-c2nc3n(c2-c2ccncc2)CCC3)cc1 [SKF-105942] | 0 | 0 | 36 | 0 | 0 | 0 | 0 | 0 | 0 | 0 | – | – | –
5 | Cc1cccc(-c2nc(Nc3cccc(C(N)=O)c3)c3ccccc3n2)n1 [GW876019] | 0 | 0 | 0 | 0 | 0 | 0 | 45 | 0 | 11 | 97.2 | – | – | –
6 | Cc1cccc(-c2nc(Nc3ccncc3)c3ccccc3n2)n1 [GW855857] | 0 | 0 | 0 | 0 | 0 | 0 | 32 | 25 | 50 | 0 | – | – | –
7 | COC(=O)c1c(-c2ccccc2)c2cc(C(=O)O)ccc2c(=O)n1Cc1ccccc1 | 0 | 7 | 3 | 0 | 0 | 3 | 0 | 0 | 0 | 0 | – | – | –
8 | CN(C)CCN(C)C(=O)c1cc(-c2ccncc2)c(-c2ccc(Cl)c(O)c2)o1.Cl.Cl [SB-710397] | 18 | 0 | 2 | 0 | 0 | 0 | 0 | 0 | 10 | 0 | – | – | –
9 | COc1cc2ncnc(Nc3ccc4nc(-c5ccccc5)[nH]c4c3)c2cc1OC.Cl [GW282450] | 0 | 0 | 24 | 0 | 0 | 0 | 0 | 0 | 0 | 0 | – | – | –
10 | CN1C(=O)C(Nc2ccc(Cl)c(C(=O)O)c2)=C(c2ccc(Cl)cc2)C1=O [SB-404290] | 0 | 0 | 23 | 12 | 0 | 27 | 0 | 13 | 42 | 0 | – | – | –
11 | Cn1cncc1-c1ccc2ncnc(Nc3ccc(OCc4ccccc4)cc3)c2c1 [GW320571] | 25 | 21 | 21 | 0 | 0 | 0 | 0 | 2 | 0 | 11 | – | – | –
12 | Cl.c1ccc(-c2n[nH]cc2-c2ccnc(-c3ccc(CN4CCOCC4)cc3)c2)nc1 [GW776245] | 0 | 0 | 13 | 0 | 0 | 6 | 1 | 28 | 0 | 14 | – | – | –
13 | CCn1c(-c2ccccn2)nc2cnccc21 [SB-736398] | 0 | 1 | 21 | 0 | 0 | 0 | 3 | 8 | 47 | 0 | – | – | –
14 | COc1ccc(CNC(=O)NC2CCN(c3ccnc(Nc4cc(OC)c(OC)c(OC)c4)n3)C2)cc1 (stereo not drawn) [GSK1379748] | 0 | 0 | 0 | 0 | 0 | 0 | 0 | 0 | 13 | 0 | – | – | –
15 | Cc1ccc(NC(=O)Nc2cccc(Cl)c2)cc1-c1ccc(C(=O)Nc2ccncc2)cc1 [GSK1398468] | 0 | 0 | 0 | 0 | 26 | 0 | 0 | 12 | 0 | 100 | – | – | –
16 | Cc1cc(NCC(c2ccccc2)c2ccccc2)nc(NCc2ccc(C(F)(F)F)cc2)n1 [GW497681] | 0 | 0 | 0 | 0 | 0 | 0 | 0 | 0 | 0 | 0 | – | – | –
17 | Nc1nc(-c2nccs2)c(-c2ccnc3ccccc23)s1 [GW693542] | 4 | 0 | 28 | 0 | 0 | 0 | 0 | 1 | 0 | 0 | – | – | –
18 | Fc1cccc(COc2nnc(-c3ccc4c(c3)CCO4)o2)c1 | 0 | 0 | 0 | 11 | 14 | 24 | 0 | 24 | 21 | 5 | – | – | –

Row | Structure (SMILES) | %Inh (MAP4K4) [%] | %Inh (MAP4K5) [%] | %Inh (MAPKAPK2; [1]) [%] | %Inh (MAPKAPK5) [%] | %Inh (MARK1; [1]) [%] | %Inh (MARK2) [%] | %Inh (MARK3) [%] | %Inh (MARK4; [1]) [%] | %Inh (MAST1) [%] | %Inh (MEK1) [%] | %Inh (MAPKAPK2; [2]) | %Inh (MARK1; [2]) | %Inh (MARK4; [2])
19 | CSc1nn2c(=O)cc(N3CCOCC3)nc2n1Cc1cccc(C(F)(F)F)c1C [GSK2363608] | 0 | 0 | – | 0 | – | 0 | 0 | – | 0 | 0 | 2% and 27% | 9% and 0% | 15% and 0%
20 | Fc1cc(Cl)ccc1Nc1ccnc2cc(I)ccc12 [GW551191] | 28 | 0 | 19 | 0 | 0 | 0 | 11 | 0 | 0 | 0 | – | – | –
21 | Nc1ncnc2[nH]c(-c3ccccc3)nc12 [AH5015] | 4 | 0 | 12 | 0 | 0 | 0 | 0 | 0 | 0 | 0 | – | – | –
22 | CC1=C(C(=O)Nc2cc3cn[nH]c3cc2F)C(c2ccc(C(F)(F)F)cc2)CC(=O)N1 (stereo not drawn) [GSK429286] | 59 | 75 | 21 | 0 | 0 | 0 | 0 | 0 | 0 | 0 | – | – | –
23 | Cc1ccc(C(=O)Nc2ccc(Nc3ccnc4cc(-c5ccccn5)ccc34)cc2O)cc1.Cl [GW440146] | 0 | 70 | 18 | 0 | 0 | 0 | 2 | 4 | 0 | 0 | – | – | –
24 | O=C(O)COc1ncnc2cc(-c3ccc4[nH]ncc4c3)sc12 | 0 | 6 | 0 | 9 | 8 | 20 | 0 | 14 | 0 | 5 | – | – | –
25 | COc1ccc(Nc2nccc(-c3cccc(NC(=O)c4cc5cc(F)ccc5[nH]4)c3)n2)cc1 [GSK1229782] | 22 | 7 | 0 | 0 | 9 | 19 | 0 | 21 | 20 | 0 | – | – | –
26 | COC(=O)c1c(-c2ccccc2)c2cc(OC)ccc2c(=O)n1Cc1ccccc1 | 0 | 0 | 10 | 0 | 19 | 21 | 0 | 22 | 20 | 0 | – | – | –
27 | Cc1cc(N2Cc3ccccc3C2)nc(Nc2ccc(S(=O)(=O)N3CCOCC3)cc2)n1.Cl [GSK1669917] | 0 | 0 | 4 | 0 | 0 | 0 | 12 | 0 | 0 | 0 | – | – | –
28 | COc1ccc(C2=C(Nc3cccc(C(=O)O)c3)C(=O)NC2=O)cc1 [SB-390765] | 0 | 0 | 0 | 20 | 3 | 8 | 0 | 0 | 30 | 13 | – | – | –
29 | COc1cc2nccc(Nc3ccc(NC(=O)c4ccc(C)cc4)c(O)c3)c2cc1OC.Cl [GW440132] | 0 | 3 | 8 | 0 | 0 | 0 | 0 | 14 | 0 | 8 | – | – | –
30 | Cc1c(Cn2ccn3c(=O)cc(N4CCOCC4)nc23)cccc1C(F)(F)F [GSK2289044] | 0 | 0 | 4 | 0 | 0 | 5 | 2 | 0 | 0 | 0 | – | – | –
31 | Cc1cccc(-c2nc(-c3ccc(S(C)(=O)=O)cc3)sc2-c2ccnc(NCCc3ccccc3)c2)c1 | 0 | 0 | 0 | 0 | 0 | 11 | 0 | 0 | 0 | 0 | – | – | –
32 | Cc1cccc(-c2nc(Nc3ccc4[nH]ncc4c3)c3ccccc3n2)n1 [GW857175] | 0 | 0 | 0 | 28 | 16 | 0 | 0 | 0 | 1 | 25 | – | – | –
33 | COc1cccc(-c2cc(-c3c[nH]nc3-c3ccccn3)ccn2)c1 [GW680338] | 40 | 1 | 0 | 1 | 0 | 12 | 0 | 0 | 0 | 16 | – | – | –
34 | Cl.NC(=O)c1cccc(Nc2nccc(Nc3ccc(Oc4cccc(Cl)c4)c(Cl)c3)n2)c1 [GW659008] | 18 | 33 | 8 | 0 | 13 | 0 | 0 | 24 | 5 | 0 | – | – | –
35 | O=S(=O)(c1ccc(-c2ccnc3[nH]ccc23)cc1)N1CCCC1 [GSK846226] | 0 | 0 | 0 | 0 | 0 | 8 | 0 | 0 | 0 | 24 | – | – | –
36 | CCCc1ccc(S(=O)(=O)NC2CCN(c3ccnc(Nc4ccc(F)cc4)n3)C2)cc1 (stereo not drawn) [GSK1379715] | 0 | 0 | 15 | 0 | 0 | 0 | 0 | 0 | 48 | 0 | – | – | –
